Experimental data from PubChem BioAssay (NCATS).
Where “and” joins values, the source holds several entries; their conditions need not be identical. Identical values can stand only once. Inconclusive results are not listed. Calls of active or inactive are those of the source. Unless noted, calls follow the shape of the dose curve; as a rule, active = well fitted curve in the direction sought with a large enough effect; inconclusive = small, poorly fitted or top-dose-only effect, or another doubt; inactive = no such curve, though single readings can be large; an effect the other way counts as inactive or inconclusive.

Legend:
[1] = High-throughput drug toxicity screening in the BPDCN cell line Cal-1 (AID 1224825; call rule not given here); settings: Cal-1 BPDCN cell viability, qHTS; at 45.8 µM (top of the series) unless noted
In short: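 Percent activity derived from CellTiter-Glo luminescence, scaling DMSO to 100% and 9.2 uM final bortezomib to 0%. BPDCN Cal-1 cells (500/well, RPMI plus 10% FBS) incubated with compounds 48 hours at 37C before reading.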

[2] = qHTS assay for measurement of the activity of small molecule inhibitors on Zika virus induced Caspase-3 activity in human iPSC derived neural progenitor cells (hNPCs) (AID 1224857); also: nearly all actives have a fitted effect of over 65% in size
In short: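 After overnight (16–20 h) culture at 350 cells/well, hNPCs get compound, then ZIKV 2 FFU/cell one hour later. Six hours on, Caspase-Glo 3/7 is added and luminescence measured.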

[3] = qHTS assay for measurement of the activity of small molecule inhibitors on Zika virus induced Caspase-3 activity in human astrocytoma cells (AID 1224859)
In short: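 Inhibition of Zika-induced caspase-3/7 activity: SNB-19 cells, 1 h compound pretreatment, ZIKV 2 FFU/cell for 6 h at 37 C, Caspase-Glo luminescence read-out.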

[4] = qHTS Screen of the MIPE 4.0 Collection Against Ewings Sarcoma (RDES) (AID 1259252); also: nearly all actives have a fitted effect of over 35% in size; also: potency is read from the fitted curve at half-maximal effect
In short: (§1)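 CellTiter-Glo luminescence after 48 h compound exposure (titration) gave viability; percent activity used DMSO-treated cells as no inhibition and medium-only wells as full inhibition. Cells grown in RPMI/5% FBS, dosed 4 h post-seeding.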

[5] = qHTS Screen of the MIPE 4.0 Collection Against Ewings Sarcoma (TC71) (AID 1259253); also: nearly all actives have a fitted effect of over 40% in size; also: potency is read from the fitted curve at half-maximal effect
In short: as §1

[6] = qHTS Screen of the MIPE 4.0 Collection Against Ewings Sarcoma (EW8) (AID 1259255); also: nearly all actives have a fitted effect of over 35% in size; also: potency is read from the fitted curve at half-maximal effect
In short: as §1

[7] = qHTS assay to identify small molecule inhibitors of chordoma cells - UCH-1 (AID 1259355); also: nearly all actives have a fitted effect of over 55% in size
In short: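 800 cells/well, overnight attach; compounds pinned at 15 concs, then auranofin/camptothecin/doxorubicin/rubitecan/topotecan combo added; 48hr 37 C, 5% CO2; CellTiter-Glo, 30min RT, luminescence.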

[8] = qHTS assay to identify small molecule inhibitors of chordoma cells - UCH-2 (AID 1259356)
[9] = P-glycoprotein substrates identified in KB-8-5-11 adenocarcinoma cell line, qHTS therapeutic library screen (AID 1346987); also: nearly all actives have a fitted effect of over 65% in size; also: potency is read from the fitted curve at half-maximal effect
In short: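 Compounds are pinned in dose-response onto KB-8-5-11 cells (500 cells/well, colchicine-free medium) and left 72 h at 37 degree C. CellTiter-Glo luminescence then yields AC50 values.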

[10] = target: Atrial natriuretic peptide receptor 1 (Homo sapiens) (UniProt P16066); assay: Natriuretic polypeptide receptor (hNpr1) antagonism - Pilot screen (AID 1347049; calls by dose curve;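 also: HEK293 cells with hNpr1 and GloSensor cGMP luciferase stimulated by 0.1 nM hNppA; agonist-evoked cGMP luminescence read 20 min after hNppA addition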)
Chain of Atrial natriuretic peptide receptor 1 (Homo sapiens) (P16066 whole entry, looked up): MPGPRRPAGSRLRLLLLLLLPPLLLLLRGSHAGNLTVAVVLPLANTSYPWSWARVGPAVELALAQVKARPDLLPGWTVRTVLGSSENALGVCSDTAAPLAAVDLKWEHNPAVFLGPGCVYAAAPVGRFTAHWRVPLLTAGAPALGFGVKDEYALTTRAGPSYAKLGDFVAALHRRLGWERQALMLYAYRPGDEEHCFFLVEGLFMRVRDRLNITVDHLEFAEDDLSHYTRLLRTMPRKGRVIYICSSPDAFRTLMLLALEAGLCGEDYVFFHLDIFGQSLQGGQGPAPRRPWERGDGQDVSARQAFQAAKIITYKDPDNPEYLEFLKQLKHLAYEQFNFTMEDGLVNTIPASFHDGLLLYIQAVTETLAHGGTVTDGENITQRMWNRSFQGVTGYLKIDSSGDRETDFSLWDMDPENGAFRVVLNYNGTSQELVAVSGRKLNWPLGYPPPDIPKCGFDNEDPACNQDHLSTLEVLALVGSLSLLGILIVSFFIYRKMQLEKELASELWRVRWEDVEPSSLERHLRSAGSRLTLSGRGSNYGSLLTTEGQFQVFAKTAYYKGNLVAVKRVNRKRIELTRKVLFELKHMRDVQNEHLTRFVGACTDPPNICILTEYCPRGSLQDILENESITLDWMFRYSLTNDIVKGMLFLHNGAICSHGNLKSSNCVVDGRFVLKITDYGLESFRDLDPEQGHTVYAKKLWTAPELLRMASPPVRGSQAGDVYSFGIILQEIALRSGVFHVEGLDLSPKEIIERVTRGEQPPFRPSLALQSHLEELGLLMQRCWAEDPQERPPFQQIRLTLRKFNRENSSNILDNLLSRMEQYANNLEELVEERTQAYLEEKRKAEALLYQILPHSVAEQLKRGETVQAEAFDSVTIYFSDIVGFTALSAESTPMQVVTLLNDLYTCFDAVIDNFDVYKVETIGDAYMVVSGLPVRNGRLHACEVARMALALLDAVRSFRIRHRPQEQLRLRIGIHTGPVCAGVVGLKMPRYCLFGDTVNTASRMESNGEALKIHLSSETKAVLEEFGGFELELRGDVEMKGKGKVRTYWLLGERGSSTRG
In short: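 Receptor antagonism read as cGMP-dependent luminescence in hNpr1/pGS-40F HEK293 cells: pre-read after 30 min compound exposure, post-read 20 min after hNppA agonist at 0.1 nM final, all at room temperature, protected from light; A-71915 titration as control.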

[11] = target: Atrial natriuretic peptide receptor 2 (Homo sapiens) (UniProt P20594); assay: Natriuretic polypeptide receptor (hNpr2) antagonism - Pilot subtype selectivity assay (AID 1347050; calls by dose curve)
Chain of Atrial natriuretic peptide receptor 2 (Homo sapiens) (P20594 whole entry, looked up): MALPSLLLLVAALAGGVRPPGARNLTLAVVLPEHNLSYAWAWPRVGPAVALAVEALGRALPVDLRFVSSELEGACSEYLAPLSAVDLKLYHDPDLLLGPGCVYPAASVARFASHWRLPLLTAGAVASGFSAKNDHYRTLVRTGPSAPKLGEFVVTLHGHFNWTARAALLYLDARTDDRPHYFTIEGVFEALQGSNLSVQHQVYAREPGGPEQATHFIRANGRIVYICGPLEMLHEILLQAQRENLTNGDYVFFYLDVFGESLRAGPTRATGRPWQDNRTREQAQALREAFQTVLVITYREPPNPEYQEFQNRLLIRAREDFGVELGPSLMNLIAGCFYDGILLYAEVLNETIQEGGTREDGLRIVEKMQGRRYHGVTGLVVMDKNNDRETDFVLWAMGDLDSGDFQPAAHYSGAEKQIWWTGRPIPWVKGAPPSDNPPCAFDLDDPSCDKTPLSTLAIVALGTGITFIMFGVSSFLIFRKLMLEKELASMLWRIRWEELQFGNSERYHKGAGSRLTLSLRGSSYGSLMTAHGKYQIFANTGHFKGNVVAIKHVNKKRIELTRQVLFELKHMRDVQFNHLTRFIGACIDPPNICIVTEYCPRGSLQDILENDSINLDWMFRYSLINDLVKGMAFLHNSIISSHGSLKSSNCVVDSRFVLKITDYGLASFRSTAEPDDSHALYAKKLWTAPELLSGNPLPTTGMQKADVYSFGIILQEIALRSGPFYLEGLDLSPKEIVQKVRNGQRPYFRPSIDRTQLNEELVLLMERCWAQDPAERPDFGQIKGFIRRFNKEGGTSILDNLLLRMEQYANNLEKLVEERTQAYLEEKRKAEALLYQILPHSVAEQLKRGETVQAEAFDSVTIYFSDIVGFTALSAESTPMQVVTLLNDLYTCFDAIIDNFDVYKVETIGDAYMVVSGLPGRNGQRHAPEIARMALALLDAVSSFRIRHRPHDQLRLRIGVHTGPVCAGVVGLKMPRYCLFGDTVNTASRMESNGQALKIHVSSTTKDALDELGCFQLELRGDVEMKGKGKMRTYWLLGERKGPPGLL
In short: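 Antagonist mode: compounds (LOPAC1280, seven 1:5 dilutions) added 30 min before 1 nM hNppC stimulation of hNpr2-HEK293 cGMP-sensor cells; luminescence read before and 20 min after agonist at ambient temperature.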

[12] = qHTS Screen of the MIPE 4.0 Collection Against Ewings Sarcoma (TC32) (AID 1259256); also: nearly all actives have a fitted effect of over 45% in size
In short: as §1

[13] = P-glycoprotein substrates identified in KB-3-1 adenocarcinoma cell line, qHTS therapeutic library screen (AID 1346986); also: nearly all actives have a fitted effect of over 60% in size
In short: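 Viability read by CellTiter-Glo after 72 h compound exposure in dose-response of KB-3-1 and KB-8-5-11 (P-gp-high) cells. Hits needed AC50 < 10 uM, >50% maximum response and curve class -1.1 to -2.4. Cherry-picks retested ± tariquidar, including pcDNA/MDR-19 HEK-293 pair.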

[14] = Natriuretic polypeptide receptor (hNpr1) antagonism - Pilot counterscreen GloSensor control cell line (AID 1347045; calls by dose curve)
In short: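 Control counterscreen: luciferase cGMP-biosensor HEK293 cells (no Npr1) received compound for 30 min at room temperature after GloSensor substrate loading. Luminescence was measured before and 20 min after soluble guanylyl cyclase activation by 50 uM nitroprusside.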

O=C(O)c1cccnc1Nc1cccc(C(F)(F)F)c1
88.7%: viability (% of control) [1]
inactive: Potency [2] | Potency [3] | Potency [4] | Potency [5] | Potency [6] | Potency [7] | Potency [8] | Potency [9] | Potency [10] | Potency [11]

CC1=C(C(=O)O)N2C(=O)[C@@H](NC(=O)[C@H](N)C3=CCC=CC3)[C@H]2SC1
inactive: Potency [2] | Potency [3] | Potency [4] | Potency [5] | Potency [6] | Potency [12] | Potency [13] | Potency [9]
99.4%: viability (% of control) [1]

NNc1nncc2ccccc12
104%: viability (% of control) [1]
inactive: Potency [2] | Potency [3] | Potency [4] | Potency [5] | Potency [6] | Potency [7] | Potency [8] | Potency [10] | Potency [11]

O=C(OC1C[C@H]2CC[C@@H](C1)[N+]21CCCC1)C(O)(c1ccccc1)c1ccccc1 (stereo partly specified)
99.2%: viability (% of control) [1]
inactive: Potency [2] | Potency [3] | Potency [4] | Potency [5] | Potency [6] | Potency [7] | Potency [8]

CCC(C)(Oc1ccc(C2(c3ccc(OC(C)(CC)C(=O)O)cc3)CCCCC2)cc1)C(=O)O (stereo unspecified)
inactive: Potency [2] | Potency [3] | Potency [4] | Potency [5] | Potency [6] | Potency [12] | Potency [7] | Potency [8] | Potency [13]
136%: viability (% of control) [1]

COCCCN1CCC(NC(=O)c2cc(Cl)c(N)c3c2OCC3)CC1
76.6%: viability (% of control) [1]
inactive: Potency [2] | Potency [3]

CC(C)(S)[C@@H](N)C(=O)O
inactive: Potency [2] | Potency [3] | Potency [4] | Potency [5] | Potency [6] | Potency [7] | Potency [8] | Potency [9]
106%: viability (% of control) [1]

COc1ccc(C2(C#N)CCC(C(=O)O)CC2)cc1OC1CCCC1 (stereo unspecified)
inactive: Potency [2] | Potency [3] | Potency [4] | Potency [5] | Potency [6] | Potency [12] | Potency [7] | Potency [8] | Potency [9]
87.2%: viability (% of control) [1]

CCCCc1ccc2nc(NC(=O)OC)[nH]c2c1
13.4%: viability (% of control) [1]
inactive: Potency [2] | Potency [3] | Potency [12] | Potency [8]
active: Potency [4] 10.5 nM | Potency [5] 18.7 nM | Potency [6] 9.3 nM

c1cnc2cc3c(cc2n1)C1CNCC3C1
inactive: Potency [2] | Potency [3] | Potency [4] | Potency [5] | Potency [6] | Potency [12] | Potency [13] | Potency [9]
97.2%: viability (% of control) [1]

Nc1ccn([C@@H]2O[C@H](CO)[C@@H](O)C2O)c(=O)n1 (stereo partly specified)
inactive: Potency [2] | Potency [3] | Potency [4] | Potency [5] | Potency [6] | Potency [12] | Potency [7] | Potency [8] | Potency [13] | Potency [9] | Potency [14] | Potency [10] | Potency [11]
92.2%: viability (% of control) [1]

COc1ccc2cc([C@H](C)C(=O)O)ccc2c1
135%: viability (% of control) [1]
inactive: Potency [2] | Potency [3] | Potency [4] | Potency [5] | Potency [6] | Potency [7] | Potency [8] | Potency [9] | Potency [14] | Potency [10] | Potency [11]

CCCCCCCCCCCCCCCCCCCCCCO
inactive: Potency [2] | Potency [3] | Potency [4] | Potency [5] | Potency [6] | Potency [12] | Potency [7] | Potency [8] | Potency [9]
105%: viability (% of control) [1]

COc1cc2c(cc1OC)C1CC(=O)C(CC(C)C)CN1CC2 (stereo unspecified)
inactive: Potency [2] | Potency [3] | Potency [4] | Potency [5] | Potency [6] | Potency [12] | Potency [9] | Potency [14] | Potency [10] | Potency [11]
100%: viability (% of control) [1]

Cc1ccc(C(=O)c2cc(O)c(O)c([N+](=O)[O-])c2)cc1
73.3%: viability (% of control) [1]
inactive: Potency [2] | Potency [3]

Clc1ccc(C(Cn2ccnc2)OCc2ccc(Sc3ccccc3)cc2)c(Cl)c1 (stereo unspecified)
100%: viability (% of control) [1]
inactive: Potency [2] | Potency [3]

O=c1cc(N2CCOCC2)oc2c(-c3ccccc3)cccc12
active: Potency [4] 13200 nM | Potency [5] 18700 nM | Potency [6] 18700 nM | Potency [9] 5.9 µM and 20 µM
36.2%: viability (% of control) [1]
inactive: Potency [2] | Potency [3] | Potency [14] | Potency [10] | Potency [11]

Cc1cc(Cl)ccc1OCCCC(=O)NO
active: Potency [4] 743 nM | Potency [5] 9350 nM | Potency [6] 1050 nM
3.6%: viability (% of control) [1]
inactive: Potency [2] | Potency [3] | Potency [13]

Cc1cc2c(s1)Nc1ccccc1N=C2N1CCN(C)CC1
115%: viability (% of control) [1]
inactive: Potency [2] | Potency [3] | Potency [4] | Potency [5] | Potency [6] | Potency [7] | Potency [8] | Potency [13] | Potency [9]

O=C(O)c1cc(=O)c2c(OCC(O)COc3cccc4oc(C(=O)O)cc(=O)c34)cccc2o1
inactive: Potency [2] | Potency [3] | Potency [4] | Potency [5] | Potency [6] | Potency [12] | Potency [7] | Potency [8]
115%: viability (% of control) [1]
